Marburg entry inh: qHTS for inhibitors of binding or entry into cells for Marburg Virus. Marburg virus pseudotyped entry inhibition, cell reporter. Potency, µM (doses to about 37.8 µM), for inactives: at the top dose activity change, negative = inhibition, hits mostly inhibitors. 300,000 tested, 1.8% active. AID 540276, 2011; calls by dose curve; tested in HEK293 cells
HCV inhibitor: qHTS Assay for Inhibitors of Hepatitis C Virus (HCV) | Huh7.5.1 HCVcc-Cre infection, luciferase reporter, 44 h | Potency, µM (top dose mostly 41.8 µM), without a hit: top-dose activity change, negative = inhibition, most hits filed as inhibitors | 340,000 tested, 3.4% active | AID 651820, 2012; active means well fitted inhibition curve with a large enough effect; inconclusive means small, poorly fitted or top-dose-only effect, or another doubt; inactive means no such curve, though single readings can be large or run the other way
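Whole-lifecycle infectious HCVcc-Cre system; cells 1,000/well, compound then virus (~0.5 moi) added 4 h after plating, 44 h culture. Luciferase read 15 sec following 15 min substrate incubation, room temp.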
LASV entry inh: qHTS for Inhibitors of binding or entry into cells for Lassa Virus; Potency, µM (titrated, usually from 37.9 µM), inactives show at the highest dose activity change, negative = inhibition, actives largely listed as inhibitors; Lassa virus pseudotype entry inhibition, cell reporter; 300,000 tested, 1.2% active; calls by dose curve; tested in HEK293 cells; further: nearly all actives have a fitted effect of over 50% in size
VACV mCherry inh: qHTS for Stage-Specific Inhibitors of Vaccinia Orthopoxvirus: mCherry Reporter Primary qHTS | Vaccinia virus mCherry reporter infection, fluorescence | Potency, µM (highest dose often 36.5 µM), for the others: top-dose activity change, negative = inhibition, usual class: inhibitors | 310,000 tested, 0.63% active; calls by dose curve; tested in A549 cells; further: nearly all actives have a fitted effect of over 35% in size
Vaccinia Venus: qHTS for Stage-Specific Inhibitors of Vaccinia Orthopoxvirus: Venus Reporter Primary qHTS. Vaccinia virus Venus reporter expression, fluorescence. Potency, µM (titrated, usually from 36.5 µM), for inactives: top-dose activity change, negative = inhibition, actives largely listed as inhibitors. 330,000 tested, 0.46% active. AID 720580, 2013; calls by dose curve; tested in A549 cells; further: nearly all actives have a fitted effect of over 30% in size
Numbers without * were called inactive; i = inactive; ? = inconclusive; · = no result given; ! = not active in a repeat; [ ] = another dose, or the depositor's remark. A selection: hits, their analogues and other compounds. The true share with any hit is near 4.6%. On the % scale 0 is the no-effect control and ±100 the full control effect; potency means the concentration at half of the fitted maximal effect.

SMILES | Marburg entry inh | HCV inhibitor | LASV entry inh | VACV mCherry inh | Vaccinia Venus
CC(C)NC(=O)C1CCN(C(=O)c2cc3sccc3n2Cc2ccc(Cl)cc2)CC1 | ? | · | · | -6% | -23%
Cc1ccc(S[C@@H](CCN2CC[C@H](NC(=O)OCc3ccccc3)CCC2=O)c2ccccc2)cc1 | · | 13µM* | · | -14% | -27%
COCc1cc(C)nc2sc(C(=O)Nc3ccccc3F)c(N)c12 | · | 10µM* | · | · | ·
O=C(NCCc1csc2nc(-c3ccccc3F)nn12)C(=O)Nc1cc(F)ccc1F | · | · | 1%[46.1 µM] | -9% | 5%
COc1ccc(C(=O)Nc2ccc3c(c2)OCCO3)cc1 | 6.5µM* | -4% | 5.2µM* | i | -8%
C=CC[C@H](CC(=O)N(CCO)Cc1ccccc1)C(=O)N[C@H](COC(=O)[C@@H](CC=C)CC(=O)OC(C)(C)C)Cc1c[nH]c2ccccc12 | · | ? | · | ? | 11µM*
NC(=O)CSc1nc2scc(-c3ccco3)c2c(=O)n1-c1ccccc1 | -9% | ? | -4% | -14% | 2%
CCOc1cc(CNC(C)(C)CO)cc(Br)c1OCc1ccc(Cl)cc1Cl | 18µM* | 2.8µM* | ? | ? | ?
CCOc1ccc(N2C(=O)CC(N)C2=O)cc1 (configuration not stated) | -4% | 5µM* | -1% | · | 2%
CCCCCC(=O)N1C[C@H](O)[C@@H](n2cc(C3CC3)nn2)C[C@H]1c1ccc(OC)cc1 | · | · | 5%[46.1 µM] | · | ·
COc1ccc(-n2nnnc2S(=O)(=O)CC(=O)N2CCCCC2)cc1 | · | ? | · | 13µM* | ?
COc1ccccc1-c1cc2c(c(OC)c1)OCCN(CCC(C)c1ccc(C)o1)C2 (configuration not stated) | · | · | · | i | 3%
Cc1oc(-c2cccc(Cl)c2)nc1CN1CCC(C(=O)NCCCN2CC(C)CC(C)C2)CC1 (configuration not stated) | · | 1.1µM* | · | · | ·
CCn1nc(C)cc1C(=O)NCC1Cc2cccc(-c3cccnc3)c2O1 (configuration not stated) | · | · | · | -17% | -14%
CCOC(=O)C1=C(C)N=C2SC(C)C(=O)N2C1c1ccc(C(=O)OC)cc1 (configuration not stated) | 13% | 3% | 24% | -15% | -5%
Nc1nnc(CCS(=O)(=O)c2cc(Cl)ccc2Cl)s1 | -6% | 18% | 1% | -1%[1.46 µM] | -6%
CC(C)OCCCn1c(=O)c2ccccc2n2c(-c3ccc(F)cc3)nnc12 | -16%[46.1 µM] | · | 4%[46.1 µM] | -16% | -18%
Cc1cc(NCc2ccccc2)c2ccccc2n1 | · | 11µM* | · | · | ·
Cc1ccc(S(=O)(=O)N2CCCCC2)cc1NC(=O)c1cc2ccccc2o1 | · | 22µM* | · | · | ·
Nc1nc(N)c2nc(CNc3ccc(C(=O)NC(CCC(=O)O)C(=O)O)cc3)cnc2n1 (configuration not stated) | 0.022µM*! | -14% | ? | -8% | -9%
CC/C(=N/Nc1cccc(C)c1)c1cnnc(SC)n1 | ? | 10µM* | -8% | ? | -29%
CCOC(=O)C1CCCN(S(=O)(=O)c2ccc(S(=O)(=O)N3CCCC3)cc2)C1 (configuration not stated) | · | 1.4µM* | · | · | ·
Cc1ccc(Cn2c(SCc3ccc(C(=O)N4CCCCCC4)cc3)nc3ccncc32)cc1 | ? | · | -27%[46.1 µM] | -28% | ?
O=C(NNC(=S)Nc1ccc(F)cc1)C1CC1c1ccc(Cl)cc1 (configuration not stated) | 0% | -13% | 0.41µM* | -21% | -19%
CCOC(=O)C1=C(C)N=C2SC=C(C)N2C1c1ccc(OC)cc1 (configuration not stated) | 5µM* | ? | ? | i | -16%
SMILES | Marburg entry inh | HCV inhibitor | LASV entry inh | VACV mCherry inh | Vaccinia Venus
C=CCc1cccc(/C=N/NC(=O)CCC(=O)Nc2ccc(F)cc2)c1O | 13µM* | ? | ? | ? | ?
COc1ccc([C@H]2C[C@H](c3ccccc3)Nc3nc(N)nn32)cc1 | 1% | · | · | · | ·
Cc1ccc2c(c1)c1ccc3c(c1n2C)C(=O)C=CC3=O | · | 11µM* | · | · | ·
C/C(=N/NC(=O)c1ccc2c(c1)OCO2)c1ccc(NC(=O)c2ccc(F)cc2)cc1 | 17%[46.1 µM] | 6% | 20%[46.1 µM] | -16% | -3%
NC(=S)N=Nc1c(O)n(CCCl)c2ccc(Br)cc12 | -21% | ? | -15% | ? | ?
Cn1c(=O)c(C(=O)COC(=O)c2cc(-c3ccccc3)nc3ccccc23)c(N)n(Cc2ccccc2)c1=O | -27% | 0%[8.37 µM] | 4% | · | ·
COc1ccc(CSc2nc3ccncc3n2Cc2nc(-c3ccc(OC)c(OC)c3)oc2C)cc1 | -12%[46.1 µM] | · | · | -16% | -6%
CCSC1=C(C#N)C(c2cccs2)C(C(=O)OC)=C(C)N1 (configuration not stated) | 26% | -15% | ? | -16% | -18%
CCN(CC)CCCNC(=O)c1cc2c(-c3ccc(Cl)cc3)nn(C)c2s1 | · | 11µM* | · | -14% | ?
N/C(Cc1ccc(Cl)cc1)=N\OC(=O)c1cccc2ccccc12 | ? | 7.1µM* | 12µM* | -16% | -13%
Cn1c(SCc2ccccc2)nc2ccsc2c1=O | ? | 10µM* | ? | i | -10%
CC(NC(=S)Nc1cccc(C(F)(F)F)c1)C(C)(C)C (configuration not stated) | ? | ? | 10µM* | -6% | -21%
CC(=O)NC1=C(Nc2ccc(N(C)C)cc2)C(=O)c2ccccc2C1=O | ? | ? | 1.6µM* | ? | -8%
CCN(CC)S(=O)(=O)c1cc(-c2onc(C)c2C)ccc1OC | · | · | -13%[46.1 µM] | -17% | -11%
CCCCN(CCO)c1ncnc2sc(-c3ccccc3)cc12 | · | 18µM* | · | · | ·
CCCN(CC1CC1)C(=O)CSc1nnc(-c2cc(-c3cccs3)nc3ccccc23)o1 | ? | -1% | ? | · | -12%
Cc1nnc2c(Oc3ccccc3)nc3ccccc3n12 | ? | 21% | 3% | · | -9%
C(=N\N=C\c1ccccn1)/c1ccccn1 | 7%[46.1 µM] | 5% | 7%[46.1 µM] | -26% | -9%
COc1ccccc1CNC(=O)Cn1c(-c2ccc(F)cc2)cc(C(C)=O)c1C | · | · | 3%[46.1 µM] | -21% | -21%
COc1ccc2c(c1)CCC1C2CC[C@@]2(C)C(O)CCC12 (some centres not stated) | · | · | · | -2% | 10%
Cc1ccc(NC(=O)c2c(C)oc3ccc(O)c(CN4CCN(Cc5ccccc5)CC4)c23)cc1 | 10µM* | · | ? | -18% | 0%
CNC(=O)[C@@H]1C[C@H](Sc2nc3ccccc3[nH]2)CN1Cc1ccccc1C(F)(F)F | · | · | · | -25% | -22%
Cc1cccc(-n2c(SCC(=O)Nc3ccccc3Cl)nc3n[nH]c(C)c3c2=N)c1 | · | · | -1%[46.1 µM] | -21% | -26%
Cc1ccc(NC(=O)c2ccc(F)cc2)cc1S(=O)(=O)N1CCCCCC1 | 7.9µM* | ? | ? | i | -24%
Cc1cc(Cl)ccc1OCc1n[nH]c(=S)n1C1CCCCC1 | 23µM* | 19% | ? | · | ·

Screens from PubChem.
